The sample as a whole holds a higher share of hits than the screen did.
Pf Dd2 inh: inhibitors of Plasmodium falciparum Dd2 growth. Potency, µM (titrated, usually from 28.9 µM), inactives show top-dose activity, negative = inhibition, actives largely listed as inhibitors. 4.3% of 120,000 active. P. falciparum Dd2 growth, SYBR Green, 72 h; active means well fitted inhibition curve with a large enough effect;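 further: plate controls were DMSO vehicle for no effect and reference drug for full effect; nearly all actives have a fitted effect of over 65% in size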
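Infected erythrocytes (Dd2, 0.3% parasitemia, 2.5% hematocrit final) are added to compound in RPMI-1640/Albumax II medium, grown 72 h at 37C in low oxygen, then lysed with saponin/Triton-X containing SYBR Green and read by fluorescence.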
* marks the source's active call; other numbers are inactive results; i = inactive; [ ] = remark or other dose. Potency means the concentration at half of the fitted maximal effect.

SMILES	Pf Dd2 inh
CCC1(O)CCC12CCNCC2 (configuration not stated)	i
CC(C)NC(=O)N1Cc2[nH]cnc2C[C@H]1c1nc(-c2ccccc2)no1	i
CCOc1ccccc1C(=O)N[C@@H]1CN(C)C[C@H]1CN(C)C	-21.5%
CCc1nc(-c2c3n(c(=O)n(CC(=O)Nc4cc(C)ccc4OC)c2=O)CCCC3)no1	25.7%
CC(C)NC(=O)N1CCOc2ccc(CCC(=O)O)cc2C1	7.5%
Cc1cnc(C2CCC2)n1CCNC(=O)c1cc(C2CC2)[nH]n1	-4.3%
CCN1C(=O)CCC2(C(=O)NCC3CC3)CCCC=C12 (configuration not stated)	-6.7%
CCOc1ccc(CNC(=O)CCc2cn(CC)c3ccccc23)cc1	-11.6%
NC(=O)c1cccc(-c2cc(-c3cccnc3)c3cncn3c2)c1	-4.0%[44.1 µM]
CN(C)c1nc2c(c(=O)[nH]1)CCN(Cc1ccc(Cl)cc1)CC2	-3.8%[5.79 µM]
Cc1cc(Cl)ccc1NC1CN(C(=O)OC(C)(C)C)C1	-9.1%[44.1 µM]
CCCN1CCCC2(Cc3ccccc3CN(C(=O)Cc3ccccc3)C2)C1 (configuration not stated)	6.31µM*
CC(C)CCN1C[C@@H]2C(=O)N(C)C(=O)[C@@H]2C1	87.5%
CCN(CC)[C@H]1[C@@H]2OC[C@@H](O2)[C@@H](NCC2CCCCC2)[C@@H]1O	10µM*
O=[S+]1([O-])NC2(CCCN(Cc3ccc(C(F)(F)F)cc3)C2)COc2ccccc21 (configuration not stated)	0.4%
CC1=C(C(N)=O)C(c2ccc(F)cc2)n2nc(-c3ccccc3Cl)nc2N1 (configuration not stated)	2.9%
c1cc2nc(C3CCN(C4CCCCC4)C3)[nH]c2cn1 (configuration not stated)	31.1%[44.1 µM]
CNC(=O)N1CCC(Cc2ncc(C)n2CCOC)C1 (configuration not stated)	1.5%
COc1cc(Cl)ccc1OCc1nnc(C(=O)N2CCC[C@@H]2c2cccc(F)c2)n1-c1ccccc1	-8.4%
CCOc1ccc(NC(=O)c2ccc3c(c2)N(CC)C2CCCCN2C3=O)cc1 (configuration not stated)	5.01µM*
CCOc1ccc(C2C(C(=O)Nc3ccccc3)=C(C)Nc3nc(-c4ccccc4Cl)nn32)cc1OC (configuration not stated)	8.91µM*
CCOc1ccccc1CN1CCC2(CCN(C(=O)C3CCCC3)CC2)Oc2ccccc21	-16.8%
CCCCOc1ccc(C2C(C(=O)Nc3ccccc3OC)=C(C)Nc3nnnn32)cc1OC (configuration not stated)	i
COc1ccc(C(=O)Nc2ccc3c(c2)CCCN3S(=O)(=O)c2ccc(C)cc2)cc1	i
CCCc1cnc2c(c1SCC(=O)Nc1ccccc1OCC)c(=O)n(C)c(=O)n2C	1.6%
SMILES	Pf Dd2 inh
CCn1ncc(N2CCC(NC(=O)Cc3ccsc3)CC2)cc1=O	-5.3%
O=C(Nc1cccc(-c2nnc3n2CCCC3)c1)c1ccccn1	i
O=C(NC1CCN(c2cc(C(F)(F)F)ncn2)CC1)c1ccco1	i
Nc1nc2c(c(N3CC[C@@H](O)C3)n1)CCN(C(=O)[C@H]1CCCO1)CC2	9.0%
Cc1ccn(CC(=O)N2C[C@@H](COCC3CC3)[C@H](c3ccccn3)C2)n1	8.9%
CCn1nccc1C(=O)NCCn1ccn2nc(-c3ccc(C)c(C)c3)cc2c1=O	7.94µM*
COc1cccc(CC(=O)N2CCCN(C(=O)C3CC3)c3ccccc32)c1	-14.3%
CCOc1ccccc1NC(=O)C1=C(C)Nc2ncnn2C1c1ccc(C)o1 (configuration not stated)	-9.8%
COc1ccc(-c2nc3c(c(=O)[nH]2)CCN(C(=O)Nc2ccc4c(c2)CCC4)C3)cc1	i
Cc1ccccc1Nc1nn2c(=O)c3ccc(C(=O)N4CCCC(C)C4)cc3nc2s1 (configuration not stated)	i
CCn1cc(C(=O)N[C@@H]2CN(S(C)(=O)=O)C[C@H]2CN(C)C)cn1	5.2%
Cc1ccc(C2C=C(c3ccccc3)Nc3nc(NS(=O)(=O)c4ccc(C)cc4)nn32)cc1 (configuration not stated)	-13.8%
CN(C)[C@@H]1CN(C2CCSCC2)CC[C@@H]1CNC(=O)C1CC1	-21.5%
COCCn1c(C)cnc1CC1CCN(C(=O)CCC2CCCC2)CC1	i
CCOCCCN1C(=O)c2[nH]nc(-c3ccccc3O)c2C1c1ccc(CC)cc1 (configuration not stated)	11.2µM*
CC(C)n1c(CNC(=O)C[C@H]2NC(=O)c3ccccc3NC2=O)nc2ccccc21	-7.9%
COc1cc(OC)c(C2C(C(=O)Nc3ccccc3)=C(C)Nc3ncnn32)cc1OC (configuration not stated)	3.9%
O=C(c1ccc2cc[nH]c2c1)N1CCC(N2C(=O)C3(CCCCC3)C2c2ccncc2)CC1 (configuration not stated)	7.08µM*
COc1ccc(CN2CCc3nc(C(=O)NCCOc4ccccc4)oc3CC2)cn1	i
C[C@]1(CO)[C@H]2Cc3sc(NC(=O)c4ccc(F)cc4)nc3[C@@H](CC(=O)O)[C@]2(C)CC[C@H]1O	-23.9%
O=C1CC(c2ccccc2)N(C(=O)CNS(=O)(=O)c2ccccc2)CCCCCN1 (configuration not stated)	-18.7%
COCc1nc2nc(-c3ccccc3)c(Nc3ccc(F)c(OC)c3)cc2n1C	i
COCc1nc2nccc(-c3ccc4c(c3)OCCCO4)n2n1	-12.7%
CCOC(=O)c1c(C)oc2nc(C)nc(NCCCN3CCN(c4ccccc4)CC3)c12	-13.5%
COc1ccc(C2(C(=O)NCCc3ncc(C)n3C3CC3)CC2)cc1	2.51µM*
SMILES	Pf Dd2 inh
COC(=O)c1ccccc1NC(=O)CSc1nc(=O)cc(N)n1-c1ccccc1	55.2%
CCc1cccc(NC(=O)c2cc3c(=O)n(Cc4ccccc4)ccc3nc2C)c1	-1.8%
Cc1noc(C)c1-c1cc(-c2ccc3c(c2)C(=O)NC3)cn2cncc12	i
CCCNC(=O)N(C1CCOCC1)C1CCN(S(=O)(=O)c2cccnc2)CC1	-12.9%
COCCCN1CCc2c(n(Cc3ccccc3)n(-c3ccccc3)c2=O)C1	11.2µM*
COCCN(C)C[C@@H]1CN(C(=O)c2ccc(C(C)=O)s2)C[C@@H]1CO	-23.3%
CCN(CC)C(=O)C[C@@H]1c2nc(NC(=O)c3cccs3)sc2C[C@@H]2[C@](C)(CO)[C@H](O)CC[C@]21C	3.98µM*
COCCN1CC2CN(C(=O)CCCc3ccccc3)CC(C1)O2	11.2µM*
COc1cc(C2c3c(oc4ccccc4c3=O)C(=O)N2Cc2ccc(C)cc2)ccc1O (configuration not stated)	14.9%
COc1ccccc1CC(=O)NC(C)C(=O)N1CCN(c2ccccn2)CC1 (configuration not stated)	i
COCCCNC(=O)c1ccc(N2CC3CC(C2)[C@H]2CCCC(=O)N2C3)nc1 (some centres not stated)	-23.3%
COc1ccc(Nc2cc3c(cn2)CN(CCc2ccccc2)CCN3)cc1OC	10µM*

Compound activity from PubChem.
